The campaign covered roughly 300,000 compounds. About 37,000 (12%) were called active. Shown is part of a subset that was picked to be rich in actives. A number with no mark means an inactive call. Rule as the data show it: active = max response mostly above about 13% (no sharp cut-off); inactive = mostly below about 14%.
experiment: Cycloheximide Counterscreen for Small Molecule Inhibitors of Shiga Toxin; conditions: cell reporter, cycloheximide protein synthesis inhibition counterscreen; active compounds read high; also: read at 38.3 µM for the half of the compounds with a filed dose; 0% is about no effect

Structure (SMILES) | max response
O=S1(=O)CCN(Cc2ccccc2Cl)CC1 | -2.05%
CC(=O)Nc1ccccc1C(=O)C(=O)Nc1ccc(F)cc1 | 11.7%
CCCS(=O)(=O)N1CCC(CCOc2ccccc2)(C(=O)OCC)CC1 | -1.66%
CCOC(=O)c1sc(=NC(=O)/C=C/c2cccs2)n(C)c1C | 45% (active)
COc1cccc2sc(N(CCCN(C)C)C(=O)CCS(=O)(=O)c3ccccc3)nc12 | 11.6%
COc1ccc(C(=O)Nc2ncc3c(n2)-c2ccccc2CC3)cc1 | 1.82%
CC(C)C[C@H](NC(=O)C1CCC(CNC(=O)[C@@H]2CCCN2C(=O)OC(C)(C)C)CC1)C(=O)O (stereo partly drawn) | 0.405%
COc1cccc(N(CC(=O)NC2CCCCCC2)S(=O)(=O)c2ccccc2)c1 | 1.89%
COc1ccccc1NC(=O)CSc1nc2sc3c(c2c(=O)n1-c1ccccc1)CCN(C)C3 | 33.2% (active)
Cc1ccc(SCCC(=O)Nc2cc(C)on2)cc1 | 5.3%
CCN1C(=O)C(C(=O)NC(C)c2ccccc2)C2CC1(C)Oc1ccccc12 (stereo not drawn) | -6.07%
O=C(NCc1ccccn1)c1cc(-c2ccccc2Cl)on1 | 38.8% (active)
CC1CC(C)CN(CCC(=O)Nc2ccc3c(c2)CCC3)C1 (stereo not drawn) | -6.42%
O=C(CSc1nc(Nc2ccccc2)nc(N2CCOCC2)n1)Nc1cc(Cl)ccc1O | 7.58%
COc1ccc2c(c1)cc1n2CCN=C1NN | 64.4% (active)
COc1ccc(C(=O)NCCSc2ccccc2C)cc1 | 46% (active)
O=C1/C(=C/c2coc3ccc(O)cc3c2=O)SC(=S)N1c1ccccc1 | -2.68%
Cc1ccc(NC(=O)C2CCCN2C(=O)OCc2ccccc2)cc1C (stereo not drawn) | 7.92%
O=C(N/N=C/c1ccc(Cl)c(Cl)c1)c1ccc2nc[nH]c2c1 | 16.3% (active)
CCc1cccc(CC)c1NC(=O)COc1ccccc1C(=O)c1cc(C#N)c(=O)n(C2CCCCC2)c1 | 5.88%
Cc1c(C)c2c(OCC(=O)N[C@@H](C(=O)O)c3ccccc3)cc3c(c2oc1=O)CCC(C)(C)O3 | 0.453%

Structure (SMILES) | max response
CCOc1cc(/C=N/NC(=O)CN2CCCCC2)ccc1O | -1.36%
COc1ccc(N2CCN(C(=O)CNC(=O)c3ccc(Br)o3)CC2)cc1 | -1.81%
C/C(=N\NC(=S)Nc1ccc(C)cc1)c1cc2ccccc2o1 | 20.6% (active)
Cn1c(=O)[nH]c(=O)c2c1nc(Br)n2CCCCSc1nc2ccccc2o1 | -4.25%
CC(C)(CNC(=O)Cc1ccc(Cl)cc1Cl)N1CCOCC1 | -3.1%
C=CCn1c(CNC(=O)c2ccco2)nnc1SCC(=O)c1ccc(OC)cc1 | 0.446%
Cc1cccc(NC(=O)C2CCCN(C(=O)NCc3ccccc3)C2)c1C (stereo not drawn) | 1.32%
Cc1ccc(/C=C/C(=O)Nc2ccc([N+](=O)[O-])c(NC(=O)/C=C/c3ccc(C)o3)c2)o1 | -2.46%
CCNC(=O)CSc1nc(-c2ccccc2)cs1 | 44% (active)
O=C(C1CCC(=O)N(C2CC2)C1)N1CCN(c2ccc(Cl)cc2)CC1 (stereo not drawn) | -2.23%
CCC(=O)Nc1ccc(C(=O)Nc2cccc(OC)c2)cc1 | 37.4% (active)
Cc1c(Cl)cccc1NC(=O)Nc1ccc(C(=O)N2CCCC2)cc1 | -1.9%
CC1CN(S(=O)(=O)c2ccc(C(=O)Nc3sccc3C(N)=O)cc2)CC(C)O1 (stereo not drawn) | -0.296%
COc1ccccc1CNS(=O)(=O)CC12CCC(CC1=O)C2(C)C (stereo not drawn) | -1.52%
Cc1nn(C)c(Oc2ccccc2)c1CCNS(=O)(=O)c1ccc(F)cc1 | -1.22%
CCCc1ccc(OCC(O)CN2CCN(C(=O)OCC)CC2)cc1 (stereo not drawn) | -3.42%
CCn1c(=S)sc2c(=O)n(CC(=O)Nc3ccc(OC)cc3)c(C)nc21 | -0.488%
Cc1cccc(N2CCN(S(=O)(=O)c3ccc(-c4cc(C)no4)s3)CC2C)c1 (stereo not drawn) | -3.69%
Cc1nn(-c2ccccc2)c(=O)c2noc(C)c12 | -1.05%
O=C(Nc1ccc(F)cc1)C1CCCN(S(=O)(=O)c2ccc(-n3cnnn3)cc2)C1 (stereo not drawn) | -0.989%
Cc1c(NC(=O)CSCc2ccccc2)cccc1C(=O)O | 10.7%

Structure (SMILES) | max response
CCOC(=O)C1(Cc2ccc(Cl)cc2)CCN(C(C)CCn2cccn2)CC1 (stereo not drawn) | -3.1%
Cc1ccc(CNC(=O)CCC(=O)N2CC(C)Sc3ccccc32)cc1 (stereo not drawn) | -1.08%
CCOC(=O)N1CCN(c2cc(C)c([N+](=O)[O-])cc2F)CC1 | 16.3%
O=C(NCc1ccc(Cl)cc1)c1cc(=O)nc2sc(-c3ccccc3)nn12 | -4.5%
Cc1ccc(NC(=O)c2cc3ccccc3o2)cc1 | 43.9% (active)
COCC1CCCN(Cc2cn[nH]c2-c2cc3ccccc3o2)C1 (stereo not drawn) | 7.39%
Cc1cc(C)cc(NC(=O)NC2CCN(CC(=O)Nc3cccc(Cl)c3C)CC2)c1 | -0.314%
O=C(CN1C(=O)CC(c2ccccc2)=Nc2ccccc21)NC1CCCCC1 | -1.57%
COc1ccc(-c2c(C#Cc3ccccc3)c3ccccc3n2C)cc1 | 40% (active)
O=C(Cc1ccccc1)NC(=S)Nc1ccc(N2CCCCC2)cc1 | 20.2%
O=C(C[n+]1cc(-c2ccc(Cl)c(Cl)c2)n2c1CCC2)c1cccs1 | -1.98%
O=c1c2ccccc2nc(N/N=C/c2ccccc2)n1O | 11.3%
Cc1ccc(NC(=O)OCc2cncs2)cc1 | 28.5% (active)
COc1ccccc1OCC(=O)OCn1c(SC)nnc(C)c1=O | -1.41%
CCCNC(=O)c1c(Cl)cnn1-c1ccc(C)cc1 | 39.1% (active)
CCOC(=O)c1ccc(NC(=O)CNC(=O)c2ccco2)cc1 | -0.716%
Cc1cc(C)c(C2C3=C(Nc4c2c(C)nn4-c2ccccn2)c2ccccc2C3=O)c(C)c1 (stereo not drawn) | -1.26%
COc1ccccc1N1CCN(C(=O)c2cc(=O)c3cc(C)cc(C)c3o2)CC1 | -2.78%
O=C(CNC(=O)c1ccccc1)NCC(=O)OCC(=O)c1ccccc1 | -5.87%
O=C(Cc1ccc(Br)cc1)NCCN1CCOCC1 | -13%
COc1ccc(C(C)NC(=O)C2CCCC2)cc1 (stereo not drawn) | -0.457%

Reference: PubChem BioAssay AID2314 (National Center for Advancing Translational Sciences (NCATS), 2010)
